CYP2C9 inh: inhibitors of human CYP2C9; P11712; CYP2C9 Supersomes, luciferin-H conversion, luminescence; inhibition, % at 5 µM; 96,000 compounds, 20% hits;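 active = blocking of liver enzyme CYP2C9 beyond about 50% at 5 µM, limit read from the data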
sEH activator: activators of human soluble epoxide hydrolase; activation, % at 2 µM; AID 717; 91,000 compounds, 0.04% hits; purified human sEH enzymatic activity, activator screen; in the data active = activation above about 37%
CYP2C9 activ: activators of human CYP2C9; recombinant CYP2C9, luciferin-H conversion, luminescence; hits give high values; factor 1 = untreated enzyme, 0 = blocked; activation factor at 5 µM; 96,000 compounds, 1.4% hits; AID 1024;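 active = activation factor of 2 or more for CYP2C9 at a 5 µM dose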;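 also: 0 = sulfaphenazole-blocked wells and 1 = vehicle-only wells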
sEH inhibitor: blocks human soluble epoxide hydrolase activity; P34913; recombinant human sEH enzymatic activity assay; inhibition, % at 2 µM; 91,000 compounds, 0.34% hits; in the data active = inhibition above about 80%
CYP2C19 inh: inhibitors of human CYP2C19; P33261; CYP2C19 Supersomes, luciferin-H EGE luminescence, 30 min; inhibition, % at 5 µM; 96,000 compounds, 21% hits; AID 778;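 active = CYP2C19 inhibition above a set limit at 5 µM in the primary screen, cut at about 50% in these data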;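 also: plate controls were negative control wells for no effect and 2.5 mM tranylcypromine positive control for full effect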
Target sequence (P33261 whole entry, looked up): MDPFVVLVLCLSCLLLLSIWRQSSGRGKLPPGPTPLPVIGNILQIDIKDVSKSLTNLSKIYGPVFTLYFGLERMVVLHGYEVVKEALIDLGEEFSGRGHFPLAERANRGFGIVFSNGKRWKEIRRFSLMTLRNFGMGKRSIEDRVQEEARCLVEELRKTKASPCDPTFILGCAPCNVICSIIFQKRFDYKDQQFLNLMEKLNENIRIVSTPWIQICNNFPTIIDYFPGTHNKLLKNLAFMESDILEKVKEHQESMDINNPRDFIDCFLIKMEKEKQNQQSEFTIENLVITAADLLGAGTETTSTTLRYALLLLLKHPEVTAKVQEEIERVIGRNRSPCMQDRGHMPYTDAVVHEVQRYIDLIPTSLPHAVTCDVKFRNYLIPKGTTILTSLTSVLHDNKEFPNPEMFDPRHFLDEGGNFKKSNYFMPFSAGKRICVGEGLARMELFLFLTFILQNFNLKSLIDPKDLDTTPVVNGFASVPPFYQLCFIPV
CYP2C19 activ: activators of human cytochrome P450 2C19; P33261; recombinant CYP2C19, luciferin-H EGE luminescence; hits give high values; 0 = fully inhibited enzyme, 1 = untreated enzyme; activation factor at 5 µM; 96,000 tested, under 10 active; AID 1025;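 active = activation factor of at least 2 at 5 µM in the primary screen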;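 also: 0 = wells with 2.5 mM tranylcypromine and 1 = vehicle-only wells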
Active calls of the source: *; / = no result shown. A selection: hits, their analogues and other compounds. The true share with any hit is near 27%.

SMILES | CYP2C9 inh | sEH activator | CYP2C9 activ | sEH inhibitor | CYP2C19 inh | CYP2C19 activ
COc1cc(CNc2ccc3[nH]c(=O)[nH]c3c2)cc(Cl)c1OCC(=O)NC(C)(C)C | 71* | -9 | 0.3 | 8 | 81* | 0.2
CCN(CC)CCOC(=O)c1ccc(NC(=O)C2(c3ccccc3)CCCC2)cc1 | 3 | -4 | 1 | 5 | 0 | 1
N#CC1=C(N)N2C(=C(C#N)C1c1ccccc1)Sc1ccccc12 (centres undefined) | -6 | / | 1.1 | / | 3 | 1
CCOc1ccc(C(=O)Nc2nnn(CC)n2)cc1 | 14 | -10 | 0.9 | 11 | 17 | 0.8
COCCn1c(SCC(=O)Nc2ccc3c(c2)OCCO3)nnc1-c1c[nH]c2ccccc12 | 58* | 2 | 0.4 | -1 | 32 | 0.7
Nc1cc(N)nc(SCC(=O)N2CCc3ccccc32)n1 | -145 | -7 | 2.5* | 8 | 13 | 0.9
CCOC(=O)c1[nH]c(C)c(C(=O)NCCc2ccc(OC)cc2)c1C | 72* | / | 0.3 | / | 32 | 0.7
c1cc2c(cc1CN1CCOCC1)OCO2 | 6 | 17 | 0.9 | -14 | 30 | 0.7
O=S1(=O)C=C(SCc2ccc(Cl)c(Cl)c2)Nc2ccccc21 | 71* | 0 | 0.3 | -2 | 68* | 0.3
CCN(CC)C(NC(=O)c1ccccc1)C(=O)c1ccccc1 (centres undefined) | 62* | 26 | 0.4 | -25 | 60* | 0.4
O=C1CCCC2=C1C(O)(C(F)(F)F)C(=O)N2Cc1ccccc1 (centres undefined) | / | -1 | / | 3 | / | /
CCn1c(SCC(=O)N2CCN(c3ccc(F)cc3)CC2)nc2ccccc2c1=O | 59* | -10 | 0.4 | 8 | 63* | 0.4
O=C(NC1CC1)C1CCN(c2ccc(S(=O)(=O)N3CCOCC3)cc2)CC1 | 74* | 9 | 0.3 | -7 | -2 | 1
Cc1ccc(C)c(OCC(O)CN2CCCCC2C)c1 (centres undefined) | -10 | 9 | 1.1 | -8 | 53* | 0.5
CCOC(=O)C1=C(C)NC(=O)NC1c1ccccc1OCc1c(F)cccc1Cl (centres undefined) | 70* | -9 | 0.3 | 5 | 21 | 0.8
CCN(CC)C(=O)c1c2c(nc3ccccc13)-c1ccccc1CC2 | 65* | 0 | 0.4 | -3 | 24 | 0.8
Cc1ccc(SCCNC(=O)C(C)C)cc1 | 8 | -2 | 0.9 | 1 | 11 | 0.9
CSc1nnc(Cn2c(=O)sc3ccccc32)n1-c1ccccc1 | 35 | -6 | 0.6 | 6 | 53* | 0.5
O=C(CN(CCc1ccccc1)C(=O)Cn1nnc(-c2cccs2)n1)NCc1ccco1 | 81* | -44 | 0.2 | 43 | 56* | 0.4
COc1ccc(C(=O)Nc2ccccc2N2CCN(C(=O)C(C)C)CC2)cc1Cl | / | -2 | / | 7 | / | /
CCc1cccc2c(C#N)cn(CCOc3ccccc3OC)c12 | 45 | -16 | 0.5 | 18 | 27 | 0.7
O=C(O)CSc1nnc(CNc2ccccc2Cl)n1-c1ccccc1 | -16 | 31 | 1.2 | -33 | -8 | 1.1
Cc1ccc(S(=O)(=O)N2CCN(C)CC2)c(C)c1 | -48 | 1 | 1.5 | 0 | 36 | 0.6
Cc1ccc(CC(=O)NCCCc2ccccc2)cc1 | 85* | -31 | 0.1 | 30 | 79* | 0.2
O=C(Oc1cccc2c(O)cccc12)c1ccccc1 | 73* | / | 0.3 | / | 84* | 0.2
SMILES | CYP2C9 inh | sEH activator | CYP2C9 activ | sEH inhibitor | CYP2C19 inh | CYP2C19 activ
CCN(CC)S(=O)(=O)c1cccc(-c2nnc(SCC(=O)c3cc(C)n(C4CC4)c3C)o2)c1 | 70* | / | 0.3 | / | 64* | 0.4
Cc1ccc(-c2nn3nnnc3c3ccccc23)cc1 | -2 | / | 1 | / | 12 | 0.9
Cc1ccc(S(=O)(=O)N(Cc2ccccc2)Cc2ccco2)cc1 | 90* | 10 | 0.1 | -10 | 83* | 0.2
COCC(=O)N(C)C1(c2nnnn2CCOC(=O)Nc2cccc3ccccc23)CCCC1 | 20 | 2 | 0.8 | 2 | 41 | 0.6
CN(C)c1ccc(-c2nn3c(C4CCCCC4)nnc3s2)cc1 | 55* | -1 | 0.5 | -1 | 52* | 0.5
O=C(Nc1ccc(OC(=O)c2cccs2)cc1)c1ccco1 | -18 | 0 | 1.2 | 0 | 7 | 0.9
CCCc1[nH][nH]c(=O)c1C(c1ccc(Cl)cc1)C(C#N)C#N (centres undefined) | / | -12 | / | 13 | / | /
O=C(c1ccco1)N1CCN(C2CCCC2)CC1 | -6 | / | 1.1 | / | 28 | 0.7
Cc1ccc(NC(=O)CCN2CCN(C/C=C/c3ccccc3)CC2)cc1 | 13 | 6 | 0.9 | -3 | 16 | 0.8
CCOc1ccc(N(CC(=O)NC2CCCCC2)C(=O)CNC(=O)c2ccco2)cc1 | / | -13 | / | 14 | / | /
Cn1c(=O)n(Cc2ccccc2F)c2ccccc21 | 35 | 9 | 0.6 | -5 | 70* | 0.3
Cc1c(C(=O)NCc2ccc3c(c2)OCO3)oc2ccc(S(=O)(=O)N3CCCCCC3)cc12 | 68* | / | 0.3 | / | 24 | 0.8
CC(C)=C(C#N)c1nc2ccccc2s1 | 0 | -3 | 1 | 1 | 56* | 0.4
Cc1nc2ccccc2c(=O)n1NC(=O)c1ccc(F)cc1Cl | 81* | -9 | 0.2 | 9 | -3 | 1
Cc1ccc(-c2noc(CSc3nnc(Cc4ccccc4)n3-c3ccc(Cl)cc3)n2)cc1 | 84* | -1 | 0.2 | 0 | 84* | 0.2
O=C(c1sc2ccccc2c1Cl)N(Cc1ccccc1)C1CCS(=O)(=O)C1 (centres undefined) | 68* | -5 | 0.3 | 5 | 52* | 0.5
Fc1ccc(Cn2c(-c3cscn3)nc3ccccc32)c(Cl)c1 | -7 | -6 | 1.1 | 4 | -8 | 1.1
O=C(Cn1nc(Cc2cccnc2)c2ccccc2c1=O)N1CCN(c2ccccn2)CC1 | 87* | / | 0.1 | / | 42 | 0.6
Cc1cccc(C)c1OCC(=O)Nn1c(COc2ccccc2)nc2ccccc2c1=O | 76* | -5 | 0.2 | 2 | 13 | 0.9
CCN(CC)c1ccc(C2NCC(c3ccc([N+](=O)[O-])cc3)O2)cc1 (centres undefined) | / | 1 | / | 2 | / | /
COC(=O)C1CSc2[nH]c(=O)sc2C1c1ccc(O)c(OC)c1 (centres undefined) | 6 | 7 | 0.9 | -7 | 2 | 1
Cc1ccc(/C=N/n2c(COc3ccccc3)n[nH]c2=S)s1 | 77* | -6 | 0.2 | 10 | 15 | 0.9
O=C(NNC(=O)c1cc(O)c(O)c(O)c1)NC1CCCCC1 | -8 | -6 | 1.1 | 9 | 12 | 0.9
